Most compounds without a hit are left out; they make up all but 11% or so of the library.
G9a block: blocks human histone lysine methyltransferase G9a | Q96KQ7 | G9a H3K9 monomethylation, AlphaScreen, 2 h | Potency, µM (titrated, usually from 102 µM), for inactives: at the highest dose activity, negative = inhibition, hits mostly inhibitors | 350,000 tested, 8.8% active; note: potency is the fitted concentration of half-maximal effect; % is set by controls: 0 for no effect and ±100 for the full control effect; nearly all actives have a fitted effect of over 75% in size
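G9a (20 nM) preincubated 15 min RT with compounds, then 500 nM biotinylated H3K9 peptide and 20 uM SAM added; 2 h RT reaction. Monomethyl-H3K9 product detected by AlphaScreen with anti-H3K9me1 antibody, streptavidin donor and anti-rabbit IgG acceptor beads.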
HP1b binding inh: inhibitors of HP1-beta chromodomain binding to methylated histone tails | P83916 | AlphaScreen HP1-beta / biotin-H3K9me3 peptide binding | Potency, µM (titrated, usually from 114 µM), for inactives: at the top dose activity change, negative = inhibition, hits mostly inhibitors | 390,000 tested, 0.56% active | AID 540317; note: potency is the fitted concentration of half-maximal effect; nearly all actives have a fitted effect of over 70% in size
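Compound inhibition of the preformed complex between 50 nM HP1-beta and 50 nM biotinylated H3K9me3 peptide was read by AlphaScreen. Buffer was PBS pH 7.4 with 0.01% Tween-20. Incubations ran 30 min at room temperature, with 10 ug/mL donor/acceptor beads.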
JMJD2A Tudor inh: JMJD2A Tudor domain (human) inhibition. AlphaScreen JMJD2A-Tudor / H3K4me3 peptide binding. Potency, µM (top dose mostly 114 µM), for inactives: at the top dose activity change, negative = inhibition, hits mostly inhibitors. 390,000 tested, 4.4% active; note: potency is the fitted concentration of half-maximal effect; % is set by controls: 0 for no effect and ±100 for the full control effect; nearly all actives have a fitted effect of over 50% in size
PI5P4K alpha inh: blocks human PI5P4K alpha kinase activity; P48426; PI5P4Kalpha enzyme, ADP-Glo luminescence, 60 min; stronger effect = lower value; max response, %; 330,000 tested, 1.2% active; active = max response of -50% or lower; inconclusive = between -30% and -50%; inactive = -30% or higher; note: value at the top dose of about 77 µM; % is set by controls: 0 for no effect and ±100 for the full control effect
Target sequence (P48426 whole entry, looked up): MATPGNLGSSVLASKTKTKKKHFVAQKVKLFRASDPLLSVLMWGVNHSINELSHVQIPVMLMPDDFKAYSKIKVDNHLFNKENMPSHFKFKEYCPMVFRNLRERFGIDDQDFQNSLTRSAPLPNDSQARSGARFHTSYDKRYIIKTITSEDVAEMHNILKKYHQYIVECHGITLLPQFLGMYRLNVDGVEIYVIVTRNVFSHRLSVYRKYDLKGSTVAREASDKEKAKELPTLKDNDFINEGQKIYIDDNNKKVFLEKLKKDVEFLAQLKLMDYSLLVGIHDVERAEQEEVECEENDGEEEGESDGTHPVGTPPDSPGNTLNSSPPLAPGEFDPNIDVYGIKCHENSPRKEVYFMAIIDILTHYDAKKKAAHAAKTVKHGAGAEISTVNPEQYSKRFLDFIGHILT
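Single end-point luminescence (ADP-Glo) quantified ADP from PI5P4Kalpha turnover; ATP 5 microM final, 1 h at RT, 0.1% CHAPS and 0.28 mM EGTA in HEPES pH 7.4.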
BAZ2B inh: blocks human BAZ2B. Q9UIF8. AlphaScreen BAZ2B-H3K14Ac peptide displacement. Potency, µM (top dose mostly 114 µM), for the others: at the highest dose activity change, negative = inhibition, most hits filed as inhibitors. 360,000 tested, 4.4% active; note: potency is the fitted concentration of half-maximal effect; % is set by controls: 0 for no effect and ±100 for the full control effect; nearly all actives have a fitted effect of over 60% in size
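Protein-peptide AlphaScreen: BAZ2B 50 nM, b-H3K14Ac 50 nM, 1x PBS pH 7.4 + 0.01% Tween-20. Preincubation 30 min RT; cpd 30 min RT (top 110 uM); beads 20 min RT, light-protected.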
L3MBTL1 block: blocks human L3MBTL1; Q9Y468; AlphaScreen L3MBTL1–H3K9me1 peptide binding; Potency, µM (titrated, usually from 57.1 µM), without a hit: at the highest dose activity, negative = inhibition, hits mostly inhibitors; 230,000 tested, 0.66% active; note: potency is the fitted concentration of half-maximal effect; % is set by controls: 0 for no effect and ±100 for the full control effect; nearly all actives have a fitted effect of over 60% in size
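L3MBTL1 (50 nM) pre-complexed 30 min with biotinylated H3(1-15)K9me1 peptide (75 nM), then compounds added for 30 min at room temperature; AlphaScreen streptavidin donor/nickel chelate acceptor beads (10 ug/mL final) read after 30 min dark incubation.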
An asterisk follows results filed as active; ? = inconclusive; . = no result shown; [ ] = dose if it differs, or a comment. Unless noted, calls come from the whole dose curve; as a rule, active = well fitted inhibition curve with a large enough effect; inconclusive = small, poorly fitted or top-dose-only effect; inactive = no such curve, though single readings can be large or run the other way.

SMILES | G9a block | HP1b binding inh | JMJD2A Tudor inh | PI5P4K alpha inh | BAZ2B inh | L3MBTL1 block
CCCS(=O)(=O)c1nc(S(=O)(=O)c2ccc(C)cc2)c(NCc2ccccn2)s1 | 35.5µM* | 49.5% | -4.8% | 1.1 | -0.3% | .
COC(=O)C1=C(C)N(CCCC(=O)O)C(=O)NC1c1cccs1 (stereo unspecified) | ? | 35.0% | 0.7% | -72.6* | 1.0% | 8.1%
Cc1ccc(-n2c(C(C)n3nc(C)c([N+](=O)[O-])c3C)n[nH]c2=S)cc1 (stereo unspecified) | 3.98µM* | -78.9% | 12.6µM* | . | 10.4% | 19.1%
COc1ccc(C(=O)NC2=NCCS2)cc1 | -1.8%[12.7 µM] | -18.3% | -12.6% | -5.8 | -0.3% | .
COc1cc2ccc(=O)oc2c(O)c1O | . | -0.1% | 6.31µM* | -14.1 | . | .
Cn1c(=O)c2nc(SCC(=O)Nc3ccc(Cl)c(Cl)c3)n(C)c2n(C)c1=O | -3.0%[59 µM] | 64.8% | 5.2% | . | -0.3% | .
C/C(=N\Nc1ccc(Cl)c(C(=O)O)c1)c1cc2ccccc2o1 | 28.2µM* | 12.3% | -28.1% | -4.6 | ? | 12.5%
Cc1nn(S(=O)(=O)c2ccc(Br)cc2)c(C)c1S(=O)(=O)N1CCCCCC1 | -3.5%[59 µM] | 28.8% | -8.7% | . | 2.9% | .
CCCN1CCC2(CC1)NC(C(=O)O)Cc1c2[nH]c2ccccc12 (stereo unspecified) | 14.1µM* | 13.2% | -8.5% | 1.5 | ? | .
CCN1CCN(c2nc(NCCO)c3ccccc3n2)CC1 | 39.8µM* | 22.7% | -12.0% | 6.7 | -11.4% | -7.1%
O=S(=O)(c1ccc2c(c1)OCCO2)N1CCN(S(=O)(=O)c2ccccc2F)CC1 | . | . | -17.8% | . | . | .
CCOC(=O)N1CCN(c2cc(N(C)CCO)c([N+](=O)[O-])c3nonc23)CC1 | ? | 27.1% | -10.0% | -2.1 | -18.3% | .
CCCNC(=O)c1csc(Nc2cccc3ccccc23)n1 | 16.1%[0.501 µM] | -5.3% | -32.8% | 0.1 | ? | -2.2%[2.29 µM]
CCOC(=O)C1=C(N)n2c(s/c(=C/c3ccco3)c2=O)=C(C(=O)OC)C1c1ccco1 (stereo unspecified) | ? | ? | 56.2µM* | -26.3 | ? | .
CN(C(=O)C=Cc1ccco1)c1ccccc1 | . | 15.3% | -16.0% | 8.1 | . | .
O=S(=O)(c1ccccc1)c1cc(O)ccc1O | 50.1µM* | -26.0% | -8.0% | 11.5 | -10.0% | -6.0%
Cc1ccc(CNC(=O)c2ccc(CS(=O)(=O)Cc3ccc(F)cc3)o2)cc1 | -10.3%[59 µM] | 23.4% | -16.3% | . | 6.7% | .
Cc1ccccc1NC(=S)NC(NC(=O)c1ccco1)C(Cl)(Cl)Cl (stereo unspecified) | ? | 24.4% | -27.8% | -7.4 | -0.7% | 28.8%
Cc1ccc(C(=O)c2oc3ccccc3c2NC(=O)C(C)Oc2ccccc2Cl)cc1 (stereo unspecified) | 2.2%[59 µM] | 34.7% | 8.2% | . | 2.6% | .
Cc1cc(C)c2c(c1)c(C)cc1nnc(SCC(=O)c3cccs3)n12 | 3.16µM* | 5.7% | ? | -0.4 | 0.9% | 2.5%
Cc1ccc(CN2CCN(/N=C/c3cccs3)CC2)cc1 | ? | ? | -25.2%[57.1 µM] | -2.4 | 44.7µM* | -6.0%
Cc1nn(C(C)c2n[nH]c(=S)n2-c2cccc(Cl)c2)c(C)c1[N+](=O)[O-] (stereo unspecified) | 3.55µM* | 1.4% | ? | . | 7.0% | -10.8%[11.4 µM]

Compound activity from PubChem BioAssay.
